Cdc25B inh: inhibitors of Cdc25B phosphatase catalytic domain, primary screen, biochemical, OMFP fluorescence. recombinant Cdc25B, OMFP fluorescence Ex485/Em525. inhibition, %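 (compounds tested at 10 µM final in the well)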. actives 0.1% (n = 65,000). AID 368, 2006; in the data active = inhibition above about 50%
DUSP1 inh: MKP-1 phosphatase inhibitors, primary screen, biochemical, in vitro | actives 0.15% (n = 65,000) | Dual specificity protein phosphatase 1 (Homo sapiens), P28562 | inhibition, %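 (compounds tested at a single concentration somewhere between 10 and 100 µM)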 | AID 374, 2006 | recombinant MKP-1, OMFP hydrolysis fluorescence;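 active = inhibition above about 50%, limit read from the data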;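 note: 0% = DMSO max control wells and 100% = wells with enzyme stopped by NaOH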
Target sequence (P28562 whole entry, looked up): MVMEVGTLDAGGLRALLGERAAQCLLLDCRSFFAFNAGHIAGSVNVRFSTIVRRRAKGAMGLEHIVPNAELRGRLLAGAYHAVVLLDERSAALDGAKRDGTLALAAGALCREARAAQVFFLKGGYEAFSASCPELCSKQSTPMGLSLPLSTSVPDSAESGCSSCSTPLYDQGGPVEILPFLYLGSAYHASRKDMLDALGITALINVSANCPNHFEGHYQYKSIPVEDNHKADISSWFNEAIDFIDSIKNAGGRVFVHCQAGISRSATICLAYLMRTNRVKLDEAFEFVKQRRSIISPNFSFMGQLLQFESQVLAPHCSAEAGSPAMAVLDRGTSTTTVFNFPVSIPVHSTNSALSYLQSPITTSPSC
HePTP inhibitor: inhibitors of human HePTP phosphatase, primary screen, biochemical, absorbance, leukemia target. Tyrosine-protein phosphatase non-receptor type 7 (Homo sapiens), P35236. recombinant HePTP phosphatase activity, OD absorbance. inhibition, % at 20 µM. actives 0.64% (n = 110,000); in the data active = inhibition above about 50%;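 note: plate controls were vehicle for no effect and reference inhibitor for full effect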
Target sequence (P35236 whole entry, looked up): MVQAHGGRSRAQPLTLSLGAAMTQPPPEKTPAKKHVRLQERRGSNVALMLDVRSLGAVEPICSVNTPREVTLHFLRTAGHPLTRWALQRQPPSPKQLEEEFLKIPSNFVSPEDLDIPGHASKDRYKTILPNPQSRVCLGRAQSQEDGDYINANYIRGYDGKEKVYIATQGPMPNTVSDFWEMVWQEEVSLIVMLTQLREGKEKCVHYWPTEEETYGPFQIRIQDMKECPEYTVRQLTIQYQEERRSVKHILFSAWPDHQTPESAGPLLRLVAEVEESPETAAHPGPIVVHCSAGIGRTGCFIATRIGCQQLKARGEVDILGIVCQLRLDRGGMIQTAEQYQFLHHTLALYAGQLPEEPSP
PLAP activator: PLAP enzyme activators, biochemical, luminescence, HTS; Alkaline phosphatase, placental type (Homo sapiens), P05187; purified PLAP enzyme, luminescent substrate read-out; stronger effect = higher value; activation fold at 20 µM; actives 1.2% (n = 96,000); AID 696, 2007; in the data active = activation fold above about 2
TNAP act mid DEA: human TNAP enzyme activators, primary screen, biochemical, luminescent, intermediate phosphate acceptor level. purified TNAP, CDP-star luminescence, 100 mM DEA, 30 min; stronger effect = higher value; scale: 0 levamisole-inhibited, 1 vehicle-only enzyme. Alkaline phosphatase, tissue-nonspecific isozyme (Homo sapiens), P05186. AID 813, 2007. 64,000 tested, under 10 active. activation factor at 20 µM;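 active = activation factor of at least 2 at 20 µM, relative to controls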
Hsp90 inh: tumor Hsp90 inhibitors, primary screen, cell lysate, fluorescence polarization, NCI-N417 lysate; Heat shock protein HSP 90-alpha (Homo sapiens), P07900; inhibition, % at 30 µM; actives 0.35% (n = 64,000); Cy3B-geldanamycin FP displacement;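 active = inhibition above 50%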;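 note: 0% = tracer plus lysate wells and 100% = tracer alone without lysate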
* marks the source's active call; other numbers are inactive results; nt = not tested or not shown; ! = not active in a repeat. Shown are actives, neighbours in structure and some others; about 1.5% of the full set was active somewhere.

SMILES	Cdc25B inh	DUSP1 inh	HePTP inhibitor	PLAP activator	TNAP act mid DEA	Hsp90 inh
O=C1NN(c2ccc(I)cc2)C(=O)/C1=C\c1ccccc1O	nt	nt	92*	nt	nt	nt
O=c1c(O)c(-c2ccc(O)cc2O)oc2cc(O)cc(O)c12	20	16	15	nt	0.8	30
CC(C)(C)c1ccc(/C=C\C(=O)c2ccc3c(c2)OCO3)cc1	nt	nt	4	nt	nt	nt
Cc1cc(C)cc(NC(=O)Nc2ccc3c(c2)N(C)C(=O)CS3)c1	nt	nt	nt	0.9	nt	nt
Clc1cccc(-c2nnc(SCc3nc4ccccc4[nH]3)n2Cc2ccco2)c1	0	5	5	2.2*	1	3
CC(=O)Nc1nc2n(n1)C(c1ccc(Cl)cc1)C=C(C)N2 (centres undefined)	-8	7	11	1.6	0.9	0
O=c1oc2cc([N+](=O)[O-])ccc2nc1/C=C(\O)c1cccs1	nt	nt	76*	nt	nt	nt
O=C(Nc1ccc2oc(-c3cccc(Cl)c3Cl)nc2c1)c1ccc([N+](=O)[O-])cc1	nt	nt	-6	nt	nt	nt
Cc1ccc(NC(=S)NNC(=O)c2c([N+](=O)[O-])c(C)nn2C)cc1	nt	nt	nt	2.5*	nt	nt
COc1ccccc1NC(=O)c1ccc2ccccc2n1	nt	nt	-4	nt	nt	nt
CCc1cccc(NC(=O)CN(c2ccc(OC)cc2)S(=O)(=O)c2c(C)n[nH]c2C)c1	0	11	3	2.4*	1	-3
OC(c1ccc(Br)cc1)C12CN3CN(CN(C3)C1)C2 (centres undefined)	nt	nt	104*	nt	nt	nt
CC(=O)CCc1c(C)[nH]c2ccc(Br)cc2c1=O	nt	nt	-18	nt	nt	nt
C=CCc1cccc2cc(C(=O)Nc3cccc(C(=O)O)c3)c(=O)oc12	nt	nt	90*	nt	nt	nt
CCS(=O)(=O)N1CCC(C(=O)NCc2ccc(F)cc2Cl)CC1	-22	-2	2	1	0.9	0
CCOC(=O)Cc1[nH]nc2c1C(c1cc(OC)ccc1OC)C(C#N)=C(N)O2 (centres undefined)	-10	17	4	1.6	0.9	-1
COc1ccc2ccccc2c1/C=N/NC(=O)Cc1nnc(N)s1	nt	nt	-3	nt	nt	nt
Cc1ccc(S(=O)(=O)NCc2ccncc2)cc1	-6	-5	4	0.8	0.9	0
O=C1/C(=C\c2cccs2)CC2CC1C/C(=C/c1cccs1)C2=O	nt	nt	6	nt	nt	nt
Cc1ccc(NC(=O)CSc2nnc(-c3ccc(S(=O)(=O)N4CCCC4)cc3)o2)cc1C	-6	53*	-5	1.1	1	2
CCCCOc1ccc(CSc2ncn[nH]2)cc1	-11	39	2	2.3*	1.2	-2
CCNC(=S)NNC(=O)c1cc(CC(C)C)nc2ccccc12	nt	nt	nt	2.3*	nt	nt
C[C@H](NC(=O)/C(C#N)=C/c1ccc(O)c(O)c1)c1ccccc1	nt	nt	nt	nt	nt	75*
CCOC(=O)C1=C(C)NC(=O)NC1c1ccsc1 (centres undefined)	nt	nt	104*	0.9	nt	nt
CC1CCc2c(sc(NC(=O)c3ccc(Cl)c(Cl)c3)c2C(N)=O)C1 (centres undefined)	nt	nt	105*	nt	nt	nt
SMILES	Cdc25B inh	DUSP1 inh	HePTP inhibitor	PLAP activator	TNAP act mid DEA	Hsp90 inh
C=CCNC(=S)NNC(=O)c1ccc(OC(C)C)cc1	nt	nt	nt	2.4*	nt	nt
N/C(=N\S(=O)(=O)c1ccccc1)c1ccccc1	nt	nt	-1	nt	nt	nt
CCOC(=O)NC1(NCc2ccccc2)Oc2ccccc2O1	1	9	-9	0.9	0.9	51*
COC(=O)c1cc(OC)c(OC)cc1NC(=O)c1ccc(C)o1	nt	nt	nt	2.2*	nt	nt
CC(=O)c1cccc(-c2ccc(/C=C3\C(=O)N(c4cccc(C(=O)O)c4)N=C3C)o2)c1	nt	nt	16	nt	nt	nt
O=C(CSc1nnc(-c2ccc(F)cc2)o1)Nc1ccc(S(=O)(=O)N2CCCCCC2)cc1	-16	10	5	0.7	0.9	-1
O=C1c2ccccc2-c2ncnc3cccc1c23	2	8	-3	nt	0.9	3
Cc1ccc(NC(=S)NNC(=O)c2nn(C)c(C)c2Cl)cc1	nt	nt	nt	2.3*	nt	nt
COC(=O)C1=C(C)N(Cc2ccco2)C(=O)/C1=C\c1ccc(O)c(OC)c1	nt	nt	3	nt	nt	nt
CCOC(=O)c1c(C)n(C)c2ccc(OC)c(NC(=O)CN3CCN(Cc4ccccc4)CC3)c12	16	19	-4	1.1	1	-4
CCCc1c(C)c2c(OCC(=O)O)cc(OCC(=O)O)cc2oc1=O	nt	nt	4	nt	nt	nt
CC(C)CC(C(=O)Nc1sc2c(c1C(N)=O)CCC(C)C2)N1C(=O)c2ccccc2C1=O (centres undefined)	nt	nt	-6	nt	nt	nt
O=C1CC2c3ccccc3C1C1C(=O)N(c3cccc(Br)c3)C(=O)C21 (centres undefined)	nt	nt	0	nt	nt	nt
COc1ccccc1NC(=O)C(=O)N/N=C/c1ccc(C(=O)O)cc1	nt	nt	-4	nt	nt	nt
Cc1cccc(Nc2nnc(SCc3cn4ccsc4n3)s2)c1	-1	10	8	2.1*	0.9	-3
COc1ccc(C2Nc3ccccc3C(=O)N2c2ccc(Cl)cc2)c(OC)c1 (centres undefined)	nt	nt	-13	nt	nt	nt
O=C(Nc1nc2ccccc2[nH]1)C1CC(=O)N(c2ccc3c(c2)OCCO3)C1 (centres undefined)	-2	41	13	2.9*	0.9	-7
O=C(N=Nc1c(O)[nH]c2ccc([N+](=O)[O-])cc12)c1ccc2c(c1)OCO2	nt	nt	102*	nt	nt	nt
Cc1ccc(O)c(-c2cc(C(F)(F)C(F)F)[nH]n2)c1	-15	25	1	2*	1.1	nt
O=C1NC(=O)N(c2ccc(I)cc2)C(=O)/C1=C\C=C\c1ccco1	nt	nt	16	nt	nt	nt
O=C(Nc1cccc([N+](=O)[O-])c1)C1CC1(c1ccccc1)c1ccccc1 (centres undefined)	nt	nt	0	nt	nt	nt
O=C(Nc1ccc2c(c1)OCO2)C1CCN(Cc2cnn(-c3ccccc3)c2-n2cccc2)CC1	-4	-24	11	2.9*	1	3
Cc1ccc(SCc2[nH]nc3c2C2(C(=O)N(C)c4ccccc42)C(C#N)=C(N)O3)cc1 (centres undefined)	3	-16	0	2*	1	-4
COc1ccc(-n2nc3ccc(NC(=O)/C=C\c4ccccc4)cc3n2)cc1	nt	nt	102*	nt	nt	nt
Cc1nc(-n2[nH]c3c(c2=O)CCCC3)[nH]c(=O)c1Cc1ccccc1	nt	nt	nt	1.9	nt	nt
SMILES	Cdc25B inh	DUSP1 inh	HePTP inhibitor	PLAP activator	TNAP act mid DEA	Hsp90 inh
O=C1NC(=S)NC(=O)C1=Cc1ccc(OCCOc2ccccc2)cc1	nt	nt	-6	nt	nt	nt
Cc1cccc(Nc2ncc3c(n2)CC(c2ccco2)CC3=O)c1 (centres undefined)	3	-3	7	0.7	0.8	-2
COC(=O)c1cccc(-c2ccc(/C=C3/C(=O)NN(c4cccc(Cl)c4)C3=O)o2)c1	nt	nt	0	nt	nt	nt
c1ccc(CSc2ncnc3nc[nH]c23)cc1	nt	nt	7	nt	nt	nt
COc1ccc(-c2nc(=S)[nH][nH]2)cc1	-8	5	4	2*	0.8	-3
COc1cc(NC(=O)c2ccc3c(c2)C(=O)N(C2CCCCC2)C3=O)c(C(=O)O)cc1OC	nt	nt	103*	nt	nt	nt
O=C1N(c2ccccc2)C2CS(=O)(=O)CC2N1c1cccc(Cl)c1 (centres undefined)	nt	nt	-6	nt	nt	nt
CC(CCc1ccc(O)cc1)NCCc1ccc(O)c(O)c1 (centres undefined)	nt	nt	nt	nt	nt	61*
CCN(CC)c1ccc(N=Cc2ccc(OC)c3ccccc23)cc1	nt	nt	4	nt	nt	nt
